From PubChem
CYP2C9 act – CYP2C9 (human) activation | AID 1024 | activation factor at 5 µM | actives 1.4% (n = 96,000) | recombinant CYP2C9, luciferin-H conversion, luminescence; stronger effect = higher value; factor 1 = untreated enzyme, 0 = blocked;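 active = activation factor of 2 or more for CYP2C9 at a 5 µM dose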;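 also: 0 = sulfaphenazole-blocked wells and 1 = vehicle-only wells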
EphB4 ephrin blk – EphB4-ephrin-B2 interaction antagonism | actives 0.15% (n = 97,000) | P54760 | inhibition, % at 7 µM | EphB4 LBD / TNYL-RAW-Alexa532 peptide, fluorescence polarization;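 active = inhibition above the screen-wide mean inhibition plus 3 SD, cut at about 15% in these data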;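 also: 0% = DMSO wells and 100% = excess unlabeled TNYL-RAW peptide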
Target sequence (P54760 whole entry, looked up, the tested form may be a part): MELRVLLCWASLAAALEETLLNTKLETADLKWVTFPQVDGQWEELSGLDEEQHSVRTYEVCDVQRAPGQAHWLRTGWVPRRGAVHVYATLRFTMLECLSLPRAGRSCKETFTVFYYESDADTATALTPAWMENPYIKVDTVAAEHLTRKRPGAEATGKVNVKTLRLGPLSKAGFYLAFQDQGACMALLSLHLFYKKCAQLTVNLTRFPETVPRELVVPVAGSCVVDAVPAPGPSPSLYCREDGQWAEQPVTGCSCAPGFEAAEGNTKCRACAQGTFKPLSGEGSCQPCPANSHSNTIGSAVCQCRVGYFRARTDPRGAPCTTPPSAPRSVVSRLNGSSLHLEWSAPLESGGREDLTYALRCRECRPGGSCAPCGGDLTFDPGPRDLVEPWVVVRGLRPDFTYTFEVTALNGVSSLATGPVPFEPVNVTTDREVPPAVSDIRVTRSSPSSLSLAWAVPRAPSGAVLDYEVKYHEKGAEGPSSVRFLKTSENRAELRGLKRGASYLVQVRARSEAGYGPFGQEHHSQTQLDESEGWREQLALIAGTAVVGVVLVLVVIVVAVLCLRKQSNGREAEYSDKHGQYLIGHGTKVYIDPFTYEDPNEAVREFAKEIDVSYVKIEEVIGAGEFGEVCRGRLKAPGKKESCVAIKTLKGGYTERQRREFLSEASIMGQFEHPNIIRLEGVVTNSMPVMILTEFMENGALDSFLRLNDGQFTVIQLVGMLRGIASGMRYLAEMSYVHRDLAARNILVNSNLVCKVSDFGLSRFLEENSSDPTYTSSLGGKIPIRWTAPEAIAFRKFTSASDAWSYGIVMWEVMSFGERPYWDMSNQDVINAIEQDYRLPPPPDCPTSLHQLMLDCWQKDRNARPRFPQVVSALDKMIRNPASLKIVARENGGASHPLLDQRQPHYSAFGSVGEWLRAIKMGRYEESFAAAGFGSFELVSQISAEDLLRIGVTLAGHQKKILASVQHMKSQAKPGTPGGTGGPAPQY
CYP2C19 activ – activators of human cytochrome P450 2C19 | P33261 | recombinant CYP2C19, luciferin-H EGE luminescence; stronger effect = higher value; 0 = fully inhibited enzyme, 1 = untreated enzyme | activation factor at 5 µM | 96,000 tested, under 10 active;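 active = activation factor of at least 2 at 5 µM in the primary screen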;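 also: 0 = wells with 2.5 mM tranylcypromine and 1 = vehicle-only wells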
CYP2C9 inhib – blocks human cytochrome P450 2C9. P11712. CYP2C9 Supersomes, luciferin-H conversion, luminescence. inhibition, % at 5 µM. actives 20% (n = 96,000);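 active = blocking of liver enzyme CYP2C9 beyond about 50% at 5 µM, limit read from the data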
CYP2C19 inhib – inhibitors of human CYP2C19; CYP2C19 Supersomes, luciferin-H EGE luminescence, 30 min; AID 778; P33261; inhibition, % at 5 µM; actives 21% (n = 96,000);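 active = CYP2C19 inhibition above a set limit at 5 µM in the primary screen, cut at about 50% in these data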;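 also: plate controls were negative control wells for no effect and 2.5 mM tranylcypromine positive control for full effect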
* hit, by the source's call; nt = no result given. In the library only some 27% were active in any assay of this set; here they are far more common.

SMILES	CYP2C9 act	EphB4 ephrin blk	CYP2C19 activ	CYP2C9 inhib	CYP2C19 inhib
CCN1CCN(CC(=O)Nc2cc(F)ccc2C)CC1	1	-3	0.7	0	33
CC(C)N(Cc1cc2ccccc2[nH]c1=O)C(=O)c1cccnc1	1.1	-4	1	-9	0
CCCOc1ccc(Cc2nc(N)nc(N)n2)cc1	1.4	1	1.1	-39	-11
Cc1ccc(C(=O)OCC(=O)Nc2sccc2C(N)=O)cc1NC(=O)c1ccco1	0.1	-1	0.8	94*	19
COc1cc(CC(=O)Nc2sccc2C(N)=O)cc(OC)c1OC	0.8	-4	1	18	-3
CCOC(=O)C1=C(C)NC(=O)NC1c1ccc(OCCO)c(OC)c1 (stereo not drawn)	1	-6	1.1	-2	-7
COc1cccc(NC(=O)CCCn2c(=S)[nH]c3ccccc3c2=O)c1	0.2	4	0.4	78*	63*
O=C(Nc1nnc(C2CC2)s1)c1ccc(S(=O)(=O)c2ccccc2)cc1	0.5	0	1.1	46	-7
Cc1ccccc1/C(N)=N/OC(=O)/C=C/c1ccccc1	1.2	12	1	-21	4
O=C(COC(=O)c1ccc2ccccc2c1)Nc1ncc(C(F)(F)F)cc1Cl	0.9	2	0.9	6	9
Cc1cc(C(=O)C(=O)N(C)C)c(C)n1-c1ccc([N+](=O)[O-])cc1	1	-1	0.3	3	72*
CC(=O)c1cccc(NC(=O)Cc2ccc3c(c2)CCCC3)c1	2.6*	0	0.8	-164	17
Cc1n[nH]c(C)c1CCCOc1ccccc1	0.4	1	0.1	60*	87*
CCCn1nnnc1SCC(=O)c1ccc2c(c1)OCCO2	0.6	2	0.4	37	65*
Cc1ccc(C)c(OCc2nnc(N)s2)c1	1.2	8	0.7	-25	30
CCOC(=O)N1CCN(C(=O)CNS(=O)(=O)c2cccs2)CC1	0.9	1	1	8	4
Cc1cc(C)nc(Nc2ccc(N3CCCC3)cc2)n1	1	-9	0.9	-1	5
Cc1ccc(C)c(-c2cc(C(=O)Nc3sc(C)c(C)c3C(N)=O)c3ccccc3n2)c1	0	-5	0.6	96*	41
Cc1cc(C)c2c(n1)SCC(=O)N2CC(=O)NCCC1=CCCCC1	1.1	nt	1	-8	5
Cc1cc(C(=O)CSc2nc3ccccc3n2CCC#N)c(C)n1Cc1cccs1	0.7	-5	0.4	30	61*
CN(C)c1nc(NCc2ccccc2)nc(Oc2ccc(=O)[nH]n2)n1	0.9	-2	0.4	14	60*
Cc1ccc(-c2nnn(CC(=O)NC3CCCc4ccccc43)n2)cc1 (stereo not drawn)	0.8	0	0.7	16	29
COC(=O)c1ccc(Oc2nc(Nc3ccc(C)c(C)c3)nc(N(C)C)n2)cc1	0.3	-1	0.4	71*	56*
CCCCn1c(SCC(=O)N2CCCCC2)nc2cc(S(N)(=O)=O)ccc21	0.8	7	0.9	24	9
CCOC(=O)c1nn(-c2ccc3c(c2)CCN3C(C)=O)cc1O	1	nt	0.9	3	8
SMILES	CYP2C9 act	EphB4 ephrin blk	CYP2C19 activ	CYP2C9 inhib	CYP2C19 inhib
COc1ccc(S(=O)(=O)N2Cc3ccccc3CC2C(=O)Nc2nccs2)cc1OC (stereo not drawn)	0.3	-2	0.1	69*	86*
N#CC1=C(SCc2ccccc2)NC(=O)CC1c1ccc(O)cc1 (stereo not drawn)	0.5	-7	0.4	53*	65*
CC1CCc2nc(NC(=O)c3ccco3)sc2C1 (stereo not drawn)	0.4	nt	0.3	56*	66*
CCCn1nnnc1NC(=O)CSc1ccc(Cl)cc1	0.3	10	0.2	66*	82*
Cc1ccc2nc(NC(=O)Cc3cccs3)sc2c1	0.7	3	0.8	28	24
CC(C)n1c(-c2ccco2)csc1=Nc1cccnc1	0.4	0	0.4	60*	65*
Cc1ccc(C(=O)NCCn2cc(SCC(=O)Nc3cc(C)on3)c3ccccc32)cc1	0.1	3	0.1	86*	91*
N#Cc1c(-c2cccs2)nc(SCC(=O)c2cccs2)[nH]c1=O	0	4	0.7	98*	34
CC(C)NC(=O)C1CCCN(c2nnc(-n3cccc3)s2)C1 (stereo not drawn)	0.8	13	0.5	22	53*
COc1ccc2[nH]c(O)c(NC(C)=O)c2c1	0.4	2	0.9	63*	8
CC1(c2ccccc2)NC(=O)N(CCN2C(=O)c3ccccc3C2=O)C1=O (stereo not drawn)	0.3	-2	0	67*	96*
CCCCn1c(SCC(=O)NCc2ccccc2)nc2ccc(N3CCOCC3)cc2c1=O	0.3	8	0.7	74*	34
COc1ccc(-n2c(Cc3cccn3C)nnc2SCC(=O)Nc2ccc3c(c2)OCCO3)cc1	0.6	-2	0.7	36	29
O=C(NCC1CCCO1)c1sc(=S)n2c1[nH]c(=O)c1ccc(C(=O)N3CCCCC3)cc12 (stereo not drawn)	0.1	5	0.9	86*	9
CN1CCN(C(=O)c2ccc3c(=O)n(Cc4ccc(Cl)cc4)c(=S)[nH]c3c2)CC1	0.8	6	0.9	22	15
N#CC1=C(N)OC(c2ccccc2)=C(C#N)C1c1ccc2c(c1)OCO2 (stereo not drawn)	0.9	-9	0.9	10	6
O=C(C1CCCN(Cc2ccccc2Br)C1)N1CCCCC1 (stereo not drawn)	0.7	-6	0.9	28	7
CCc1ccc(C2CC(c3ccccc3C)n3nc(N)nc3N2)cc1 (stereo not drawn)	1.1	nt	0.9	-11	8
CC(C)NC(=O)NC(=O)COC(=O)Cc1ccsc1	0.9	7	0.7	12	29
CCOc1ccc(OCC(=O)Nc2ccc(OC)cc2)cc1	0.8	-2	0.6	24	38
Nc1ccc2nc(SCc3ccc([N+](=O)[O-])cc3)sc2c1	0.4	-7	0	59*	97*
CCN1CCN(CC(=O)n2c3c(c4ccccc42)CC(C)CC3)CC1 (stereo not drawn)	1	-3	0.5	-2	51*
CS(=O)(=O)N(CC(=O)NCc1ccco1)c1ccc(Cl)c(C(F)(F)F)c1	1.3	-1	0.8	-28	24
CNC(=O)c1c(C)nc(SCC(=O)NCc2ccc(OC)cc2)c(C#N)c1-c1ccco1	0.8	0	1	24	2
CCCC(=O)Nc1nc2c(OC)ccc(OC)c2s1	0.4	-2	0.7	61*	30
O=C(CSc1nc(-c2ccccc2)cc(=O)[nH]1)N1CCc2ccccc21	0.3	7	0.9	69*	11
COc1ccc(CNC(=O)CSc2nc3c(c(=O)n(C)c(=O)n3C)n2C)cc1	nt	-2	nt	nt	nt
CCOC(=O)c1sc(SCC(=O)Nc2ccc(N(C)C)cc2)nc1N	0.4	-4	0.3	57*	69*
COc1ccccc1CN1C(=O)[C@@H]2C(CCC(N)=O)NC3(C(=O)Nc4c3ccc(Cl)c4C)[C@@H]2C1=O (stereo partly drawn)	1	11	1.1	1	-5
CCOC(=O)N1CCC(NC(=O)c2ccc3c(c2)N(CC)CCS3)CC1	nt	1	nt	nt	nt
